# Bioassay records: PubChem BioAssay, National Center for Advancing Translational Sciences (NCATS)
# Pf growth 96h: inhibits malaria parasite growth, 96 h; AID 504834; P. falciparum luciferase reporter growth, 96 h; Potency, µM (highest dose often 28.7 µM), without a hit: at the highest dose activity change, negative = inhibition, hits mostly inhibitors; hit rate 6.9% among 320,000; further: potency means the concentration at half of the fitted maximal effect; on the % scale 0 is the no-effect control and ±100 the full control effect
#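 Two-generation exposure (96 h) targets delayed-death phenotype. Reporter parasites carrying integrated firefly luciferase, in red cells at 2% hematocrit and 0.05% parasitemia final, kept at 37 C, 5% CO2; luminescence loss indicates inhibition.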
# Shiga toxin inh: inhibitors of Shiga toxin in Vero cells; Vero cells, Shiga toxin protein synthesis inhibition reporter; inhibition, % at 38.7 µM; hit rate 9.2% among 290,000; AID 2315; in the data active means inhibition mostly above about 28%, no sharp cut-off; inactive means mostly below about 43%; further: 0% is about no effect
# LASV entry inh: inhibitors of Lassa virus binding or cell entry; Potency, µM (series often up to 37.9 µM), for the others: at the top dose activity change, negative = inhibition, hits mostly inhibitors; AID 540256; Lassa virus pseudotype entry inhibition, cell reporter; hit rate 1.2% among 300,000; calls by dose curve; tested in HEK293 cells; further: potency means the concentration at half of the fitted maximal effect; on the % scale 0 is the no-effect control and ±100 the full control effect; nearly all actives have a fitted effect of over 50% in size
# Marburg entry inh: inhibitors of Marburg virus binding or cell entry; Marburg virus pseudotyped entry inhibition, cell reporter; Potency, µM (series often up to 37.8 µM), for inactives: at the top dose activity change, negative = inhibition, usual class: inhibitors; hit rate 1.8% among 300,000; calls by dose curve; tested in HEK293 cells; further: potency means the concentration at half of the fitted maximal effect; on the % scale 0 is the no-effect control and ±100 the full control effect
# Cycloheximide cs: affects cycloheximide protein synthesis inhibition readout, counter-screen | cell reporter, cycloheximide protein synthesis inhibition counterscreen | max response, % | hit rate 12% among 300,000 | AID 2314; in the data active means max response mostly above about 13%, no sharp cut-off; inactive means mostly below about 14%; further: read at 38.3 µM for the half of the compounds with a filed dose; 0% is about no effect
# Pf growth 48h: inhibits P. falciparum growth in the first generation, 48 h; P. falciparum luciferase growth in erythrocytes, 48 h; hit rate 5.9% among 310,000; AID 504832; Potency, µM (doses to about 28.7 µM), inactives show top-dose activity change, negative = inhibition, most hits filed as inhibitors; further: potency means the concentration at half of the fitted maximal effect; on the % scale 0 is the no-effect control and ±100 the full control effect
#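 Erythrocytes infected with P. falciparum carrying an integrated firefly luciferase reporter (2% hematocrit, 0.1% parasitemia final) were exposed to compounds in RPMI 1640 with 0.5% Albumax at 37 C, 5% CO2. Growth inhibition was scored as reduced luminescence.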
# * = called active by the depositor; ? = inconclusive; / = no result shown; [ ] = another dose, or the depositor's remark. Sampled rows, rich in hits. Any-hit rate of the full collection: about 19%. Unless noted, the call rests on the fitted dose curve; in most records, active means well fitted inhibition curve with a large enough effect; inconclusive means small, poorly fitted or top-dose-only effect, or another doubt; inactive means no such curve, though single readings can be large or run the other way.
SMILES,Pf growth 96h,Shiga toxin inh,LASV entry inh,Marburg entry inh,Cycloheximide cs,Pf growth 48h
COc1cccc(CN2CCN(Cc3cccc4c3OCO4)CC2CCO)c1 (stereo unspecified),0%,47,4%,3%[46.1 µM],19*,149%
CN(CC(O)COc1c(F)cc(Br)cc1F)C1CCCCC1 (stereo unspecified),36%,11,?,?,-4,9.3µM*
Cc1cnc(NC(=O)c2sc3ccccc3c2Cl)s1,208%,64*,?,?,57*,235%
CCOc1cc2c(cc1OCC)-n1cccc1C(c1ccc(C(C)C)cc1)NC2 (stereo unspecified),?,-15,?,?,-7,8.3µM*
O=C(NCc1cccs1)c1cccnc1C(=O)O,?,-36,-14%,7%,-2,18%
CCc1ccc2oc(-c3cccc(NC(=O)c4cccnc4)c3)nc2c1,-23%,66*,?,?,34*,-48%
CCCCN(C)C(=O)c1sc2ncn(CC)c(=O)c2c1C,10µM*,67,4%,5%,19,7%
COc1ccccc1OCC(=O)Nc1ccc(N2CCCCC2)cc1,21%,18,/,/,14,-65%
CCC(=O)Nc1cccc(-c2csc(-c3ccccc3)n2)c1,-2%,62*,?,?,54*,34%
COc1ccc(CCNC(=O)CSc2nc(N)cc(=O)[nH]2)cc1OC,?,16,-1%,1%[46.1 µM],1,1%
CC(C)n1c(N2CCN(CC(=O)Nc3ccc4c(c3)OCCO4)CC2)nc2ccccc21,5.9µM*,15,5%,?,-2,?
CCc1ccc(NC(=O)C2CCN(S(=O)(=O)c3ccc4[nH]c5c(c4c3)CCCCC5)CC2)cc1,/,/,-17%[46.1 µM],/,/,/
Cc1ccc(SC(C)C(=O)O/N=C(\N)c2ccncc2)cc1 (stereo unspecified),?,-23,/,/,20*,?
O=C(CSc1nnc(COc2ccc(Cl)cc2)n1Cc1ccco1)c1ccccc1F,?,20,-15%,-10%,2,-16%
Cc1cc(OCC(=O)Nc2ccncc2)cc(C)c1Br,?,-38,-19%,?,-2,/
O=C1CC(=O)N(Cc2ccccc2)C(=S)N1,35%,-4,10%[46.1 µM],-8%[46.1 µM],-3,18%
C[C@H](NC(=O)c1ccccc1)C(=O)OCC(=O)Nc1ccc2c(c1)OCO2,?,/,/,/,/,-7%
Cc1cc(Br)ccc1NC(=O)C1C2CCC(O2)C1C(=O)O (stereo unspecified),?,-14,-12%[46.1 µM],-1%[46.1 µM],1,20%
Cc1ccccc1N1CCN(C(=O)CCN2C(=O)c3ccccc3C2=O)CC1,75%,49*,?,16%,23*,6%
COCCCNC(=O)c1ccc(Cn2c(=O)c3ccccc3n(Cc3ccc(Cl)cc3)c2=O)cc1,/,/,-1%[46.1 µM],3%[46.1 µM],/,/
O=C(NC(=S)Nc1cccc([N+](=O)[O-])c1)c1ccco1,8.3µM*,-10,2%,6%,6,56%
CC1CCN(C(=O)COC(=O)c2ccccc2NC(=O)c2ccco2)CC1,-11%,101*,-19%[46.1 µM],?,44*,44%[5.75 µM]
O=C(CSc1ccc(-c2ccc(F)cc2)nn1)NCC1CCCO1 (stereo unspecified),27%,5,-18%[46.1 µM],?,7,17%
CCOC(=O)c1c(-c2ccccc2)oc2ccc(O)c(CN3CCCC3)c12,1µM*,-20,?,23µM*,1,1.9µM*
CCOc1cc(/C=C/c2ccc3cccc([N+](=O)[O-])c3n2)cc(Cl)c1O,?,22,-14%,-20%,11*,9.3µM*
SMILES,Pf growth 96h,Shiga toxin inh,LASV entry inh,Marburg entry inh,Cycloheximide cs,Pf growth 48h
COc1ccccc1CNC(=O)C1Cc2cc(S(=O)(=O)N3CCCC3)ccc2N1C(C)=O (stereo unspecified),17%,7,0%[46.1 µM],17%[46.1 µM],3,?
O=c1oc2ccccc2c(O)c1/C=C1\C=Nc2ccccc21,0%,-5,19%,7%,1,14%
O=C(Nc1ccc(NC(=S)NC(=O)c2cccs2)cc1)c1ccccc1,33%,-2,5%,?,11,?
O=C(Nc1ccccc1Cl)c1cc(=O)c2ccccc2o1,12µM*,/,29%,?,30*,103%
CC1CCCN(C(=O)Cn2nnc(-c3ccccc3F)n2)C1 (stereo unspecified),0%,49*,/,/,39*,99%
O=NN(CCCl)C(=O)NCCCl,27%,/,-3%,?,/,10%
Cc1ccc(NC(=O)C2CCCN(C(=O)c3ccc(Cl)cc3)C2)cc1 (stereo unspecified),45%,70*,9%,?,48,11%
COc1cccc2sc3ccc(C#CC4(N)CCCCC4)cc3c(=O)c12,?,64*,/,/,32*,?
COc1ccc(CC(=O)Nc2cccc(-c3csc(C)n3)c2)cc1,/,37,?,?,16,6%
COc1ccc(CC(=O)NCC2CCCN(Cc3ccc(OC)cc3F)C2)cc1 (stereo unspecified),9.3µM*,-9,/,/,0,-1%
O=C(NCC(=O)N1CCCCCC1)c1ccc(Br)cc1,45%,47*,12%[46.1 µM],?,34*,30%
CN1CCc2c(sc(NC(=O)c3cc(Cl)sc3Cl)c2C(N)=O)C1,?,30*,/,/,25*,?
CCn1c(C)c(C)c2cc(C(=O)NCCCN3CCOCC3)ccc21,?,0,/,/,5,-16%
Nc1c(Cl)ncnc1N/N=C/c1ccncc1,0%,-4,?,-20%[46.1 µM],12,-14%
O=C1CCCN1CCC1CCN(C2CC(=O)N(Cc3ccc(N4CCCC4=O)cc3)C2=O)CC1 (stereo unspecified),/,-6,0%,-19%,-1,?
CCCn1c(=N)c(C(=O)NCC2CCCO2)cc2c(=O)n3cc(C)ccc3nc21 (stereo unspecified),/,/,11%[46.1 µM],22%[46.1 µM],/,/
O=C(NCCCn1ccnc1)c1ccco1,/,-6,-1%,?,0,0%
Cc1ccc(-n2ncc(C(=O)N3CCN(C(=O)c4ccco4)CC3)c2C2CCN(C(=O)OC(C)(C)C)CC2)cc1C,0%,-4,/,/,0,4.7µM*
O=C(COc1ccc(Cl)cc1Cl)NN=C1c2ccccc2-c2ccccc21,-18%,13,?,-1%,-4,19%
Cc1cc(C)c2c(N)c(C(=O)c3ccccc3)oc2n1,2.3µM*,-6,28%[14.3 µM],?,1,16%
O=C(Nc1ccccc1C(=O)O)c1cc(S(=O)(=O)N2CCOCC2)cs1,-1%,-3,1%[46.1 µM],-15%[46.1 µM],8,-11%
